Results on 37 compounds are retold here after PubChem BioAssay (NCI).

Structures are written as SMILES. Compounds without any hit were thinned out: in the full panel of roughly 83,000, 20% have a hit.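 Cells were grown in 96-well plates and exposed to the test compound at a single concentration for 48 hours; results are reported as percent growth, with values below 10 considered active.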 The source made the active and inactive calls.

One assay has as its system HCT-116 colon. In words: NCI-60 one-dose screen, 48 h (100 = growth as untreated, 0 = no growth, -100 = all killed). The following applies: 10 µM.
In the case of `COc1cc(-c2nc3cc(Cl)c(Cl)cc3[nH]2)ccc1OCC(=O)NN`, the growth was 96.1% (inactive).
Turning to `CC1(C)Cc2c(cn(Cc3ccccc3)c2-c2ccccc2)-c2oncc21`, the growth is 88.2% (inactive).
In the case of `CCOc1ccc(-n2cc(-c3ccc(N(C)C)cc3)[n+]3c2CCCCC3)cc1`, the growth is 0.582% (active).
On to `O=C(COCc1c(-c2ccccc2)no[n+]1[O-])Nc1nc(-c2ccc(Cl)cc2)cs1`, for which the growth was 104% (inactive).
Still for that read-out and setting: the same measure for `CCN(Cc1ccccc1)C1CCN(Cc2cc(Br)ccc2O)CC1`: 38.7% (inactive).
In the case of `COCc1cc2c(cc1Br)OCO2`, the growth was 98.6% (inactive).
In the case of `COc1cc(/C=C/C(=O)c2cc(-c3ccc(C(F)(F)F)cc3)ccc2O)cc(OC)c1OC`, the growth is 46.6% (inactive).
With `Cc1cc(C#Cc2ccccc2)ccc1-n1c(/C=C/c2cc(O)ccc2O)nc2ccccc2c1=O`, the growth was -43.8% (active).
`COc1cc(-c2nc3ccc(C)cc3[nH]2)ccc1OCC(=O)N=Nc1c(O)[nH]c2ccccc12`: the growth is -82.7% (active).
As for `COc1cc(-c2nc(-c3nnc(-c4cccnc4)o3)c3ccccn23)cc(OC)c1OC`, the growth was 96.8% (inactive).
Consider `COc1cccc(C2(C)Nc3ccccc3-c3nc4ccccc4n32)c1` (centres undefined), for which the growth was 106% (inactive).
For the compound `COc1cc(CSc2nc3ccc(Cl)cc3c(=O)n2Cc2ccccc2)cc(OC)c1OC`, the growth is 20.8% (inactive).
Consider `CC(C)c1[nH]nc2c(NCc3ccc(-c4ccccn4)cc3)nc(SCCN(C)C)nc12`, for which the growth is 9.24% (active).
Same read-out and setting: the same measure for `OC(CNC1CCCC1)Cn1c2ccccc2c2ccccc21` (centres undefined): -37.3% (active).
The same measure, in the same setting: the value for `O=c1cc(CSc2nnc(-c3ccccc3)n2-c2ccc(F)cc2)c2ccc3ccccc3c2o1` was 86.5% (inactive).
With `CC[C@@]1(C(N)=O)CC2C=CC1C2` (some centres undefined), the growth was 104% (inactive).
For the compound `CCCCOCC(=O)NC(NP(=O)(N(C)C)N(C)C)C(Cl)(Cl)Cl` (centres undefined), the growth was 96.6% (inactive).
With `COc1ccccc1S(=O)(=O)Nc1ccc2c(c1)CN(C)C(=O)N2`, the growth was 49.7% (inactive).
Regarding `O=C1CC(c2cccc(-c3cccnc3)c2)=Nc2ccc(Br)cc2N1`, the growth was 23% (inactive).
In the case of `N#Cc1c2c([nH]c(=O)c1C(N)=O)CCCCC2`, the growth was 91.8% (inactive).
For `CCOC(=O)C(CCC1=NC(C)(C)CC(C)O1)C(=O)OCC` (centres undefined), the growth was 46% (inactive).
In the case of `COc1cc(Nc2ccnc(N3CCN(c4ccnc5cc(Cl)ccc45)CC3)n2)cc(OC)c1`, the growth is 5.15% (active).
With `CS(=O)(=O)Nc1ccc(OCc2nnc(-c3ccc(Cl)cc3)o2)c(F)c1`, the growth was 86.9% (inactive).
The same measure, in the same setting: the same measure for `COc1cc(C2CC(=O)Nc3c2c(C)nn3-c2nc3ccccc3[nH]2)cc(OC)c1O` (centres undefined): 68.4% (inactive); for `CCCCCCN=C(N)CCCCCCCCCCC(N)=NCCCCCC`: 16.5% (inactive); for `COc1ccc(-c2ccc(-c3ccc(C(=N)N)c(F)c3)s2)cc1`: -82.6% (active).
As for `Oc1ccccc1-c1nnc(Cn2c(Cc3cccc4ccccc34)nc3ccccc32)o1`, the growth is 100% (inactive).
Same read-out and setting: the same measure for `FC(F)(F)c1ccc(-c2nc(-c3nc4cc(Cl)c(Cl)cc4[nH]3)c3ccccn23)cc1`: 33.8% (inactive); for `CC(=O)Nc1ccc(Sc2ccc(NC(C)=O)cc2)cc1`: 98.5% (inactive); for `CNC(=O)c1cc(Oc2ccc(NC(=O)Nc3ccc(Cl)c(OC(C)C)c3)c(F)c2)ccn1`: 30.4% (inactive).
Regarding `c1ccc(OCCC[P+](c2ccccc2)(c2ccccc2)c2ccccc2)cc1`, the growth is 6.18% (active).
Take `CN(C)c1ccc2c(c1)OC(N)=C(C#N)C2c1ccc2c(c1)CCCN2C` (centres undefined): the growth is 7.88% (active).
Still for that read-out and setting: the same measure for `CCOC(=O)Nc1ccc2c(c1)C(=O)N(CCOC)c1ccccc1O2`: 24.4% (inactive); for `COc1cccc2c1O/C(=C\c1ncc([N+](=O)[O-])n1C)C2=O`: -53.2% (active); for `O=C1/C(=C/c2ccc(O)cc2O)N=C2SCCCN12`: 99.5% (inactive).
On to `O=S(=O)(NC1c2ccccc2Oc2ccccc21)c1cc(Cl)ccc1Cl`, for which the growth is 90.4% (inactive).
On the same count and under the same terms, the value for `CCCCN(CCCC)c1ccc(C(=NC(C)CCCN(CC)CC)c2ccc(N(C)C)cc2)cc1` (centres undefined) was -81.5% (active).

The subject of the next assay is HCC-2998 colon. The assay is described as above. The following applies: 10 µM.
On to `COc1cc(-c2nc3cc(Cl)c(Cl)cc3[nH]2)ccc1OCC(=O)NN`, for which the growth was 103% (inactive).
For `CC1(C)Cc2c(cn(Cc3ccccc3)c2-c2ccccc2)-c2oncc21`, the growth is 104% (inactive).
With `CCOc1ccc(-n2cc(-c3ccc(N(C)C)cc3)[n+]3c2CCCCC3)cc1`, the growth is 21.3% (inactive).
On to `O=C(COCc1c(-c2ccccc2)no[n+]1[O-])Nc1nc(-c2ccc(Cl)cc2)cs1`, for which the growth is 104% (inactive).
For the compound `CCN(Cc1ccccc1)C1CCN(Cc2cc(Br)ccc2O)CC1`, the growth is 2.04% (active).
As for `COCc1cc2c(cc1Br)OCO2`, the growth was 95.9% (inactive).
With `COc1cc(/C=C/C(=O)c2cc(-c3ccc(C(F)(F)F)cc3)ccc2O)cc(OC)c1OC`, the growth was 94.6% (inactive).
With `Cc1cc(C#Cc2ccccc2)ccc1-n1c(/C=C/c2cc(O)ccc2O)nc2ccccc2c1=O`, the growth is -49.6% (active).
Same read-out and setting: the value for `COc1cc(-c2nc3ccc(C)cc3[nH]2)ccc1OCC(=O)N=Nc1c(O)[nH]c2ccccc12` was -91.2% (active); that for `COc1cc(-c2nc(-c3nnc(-c4cccnc4)o3)c3ccccn23)cc(OC)c1OC` was 99.9% (inactive); that for `COc1cccc(C2(C)Nc3ccccc3-c3nc4ccccc4n32)c1` (centres undefined) was 106% (inactive).
Same read-out and setting: the same measure for `COc1cc(CSc2nc3ccc(Cl)cc3c(=O)n2Cc2ccccc2)cc(OC)c1OC`: 50.1% (inactive).
On the same count and under the same terms, the same measure for `CC(C)c1[nH]nc2c(NCc3ccc(-c4ccccn4)cc3)nc(SCCN(C)C)nc12`: -15.7% (active); for `OC(CNC1CCCC1)Cn1c2ccccc2c2ccccc21` (centres undefined): 1.39% (active).
Take `O=c1cc(CSc2nnc(-c3ccccc3)n2-c2ccc(F)cc2)c2ccc3ccccc3c2o1`: the growth is 86.9% (inactive).
As for `CC[C@@]1(C(N)=O)CC2C=CC1C2` (some centres undefined), the growth was 108% (inactive).
As to `CCCCOCC(=O)NC(NP(=O)(N(C)C)N(C)C)C(Cl)(Cl)Cl` (centres undefined), the growth is 103% (inactive).
As to `COc1ccccc1S(=O)(=O)Nc1ccc2c(c1)CN(C)C(=O)N2`, the growth was 64.4% (inactive).
Still for that read-out and setting: the same measure for `O=C1CC(c2cccc(-c3cccnc3)c2)=Nc2ccc(Br)cc2N1`: 74.8% (inactive).
Regarding `N#Cc1c2c([nH]c(=O)c1C(N)=O)CCCCC2`, the growth is 111% (inactive).
Take `CCOC(=O)C(CCC1=NC(C)(C)CC(C)O1)C(=O)OCC` (centres undefined): the growth was 98.8% (inactive).
Take `COc1cc(Nc2ccnc(N3CCN(c4ccnc5cc(Cl)ccc45)CC3)n2)cc(OC)c1`: the growth was 9.25% (active).
Same read-out and setting: the same measure for `CS(=O)(=O)Nc1ccc(OCc2nnc(-c3ccc(Cl)cc3)o2)c(F)c1`: 101% (inactive); for `COc1cc(C2CC(=O)Nc3c2c(C)nn3-c2nc3ccccc3[nH]2)cc(OC)c1O` (centres undefined): 88.9% (inactive).
Same read-out and setting: the same measure for `CCCCCCN=C(N)CCCCCCCCCCC(N)=NCCCCCC`: 35.7% (inactive); for `COc1ccc(-c2ccc(-c3ccc(C(=N)N)c(F)c3)s2)cc1`: -83.9% (active); for `Oc1ccccc1-c1nnc(Cn2c(Cc3cccc4ccccc34)nc3ccccc32)o1`: 104% (inactive).
Regarding `FC(F)(F)c1ccc(-c2nc(-c3nc4cc(Cl)c(Cl)cc4[nH]3)c3ccccn23)cc1`, the growth is 83% (inactive).
`CC(=O)Nc1ccc(Sc2ccc(NC(C)=O)cc2)cc1`: the growth is 97.2% (inactive).
As for `CNC(=O)c1cc(Oc2ccc(NC(=O)Nc3ccc(Cl)c(OC(C)C)c3)c(F)c2)ccn1`, the growth was 66.7% (inactive).
On the same count and under the same terms, the same measure for `c1ccc(OCCC[P+](c2ccccc2)(c2ccccc2)c2ccccc2)cc1`: 14.3% (inactive).
Regarding `CN(C)c1ccc2c(c1)OC(N)=C(C#N)C2c1ccc2c(c1)CCCN2C` (centres undefined), the growth is 26.7% (inactive).
Turning to `CCOC(=O)Nc1ccc2c(c1)C(=O)N(CCOC)c1ccccc1O2`, the growth is 55.3% (inactive).
As for `COc1cccc2c1O/C(=C\c1ncc([N+](=O)[O-])n1C)C2=O`, the growth is -54.9% (active).
On the same count and under the same terms, the value for `O=C1/C(=C/c2ccc(O)cc2O)N=C2SCCCN12` was 119% (inactive).
As for `O=S(=O)(NC1c2ccccc2Oc2ccccc21)c1cc(Cl)ccc1Cl`, the growth was 99.1% (inactive).
As for `CCCCN(CCCC)c1ccc(C(=NC(C)CCCN(CC)CC)c2ccc(N(C)C)cc2)cc1` (centres undefined), the growth was -59% (active).
